This is a sample that favours compounds with a hit; in the whole collection about 0.51% have one here.
phage Ecoli inh – E. coli growth loss with phage present; 0.26% of 360,000 active; inhibition, % at 11.9 µM; growth absorbance; AID 651602; in the data active means inhibition above about 11%
p-CIP stab down – lowers stability of the mouse p/CIP coactivator protein; F442A p/CIP-EGFP cells, EGFP fluorescence, 16 h; decrease of EGFP signal, % at 10 µM; 0.01% of 290,000 active; Q05BA5;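 active means EGFP signal decrease of at least 30% at 10 µM or well 3 SD below plate mean, unless failing retest; inactive means the rest, including hits failing retest or dose response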
AddAB inh – less growth of phage-infected E. coli with AddAB | inhibition, % at 11.9 µM | E. coli expressing H. pylori AddAB, absorbance growth | 0.29% of 330,000 active; in the data active means inhibition above about 12%;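 further: 0% = vehicle wells of infected cells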
Tat export inh – blocks Tat-dependent protein export in E. coli; E. coli MC4100 TorA-mCherry Tat export, fluorescence; inhibition, % at 10 µM; 0.036% of 340,000 active;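 active means mean replicate inhibition at least 50% and at least half of replicates individually reaching 50%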;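 further: exported cargo escapes ClpAP degradation while cytoplasmic cargo is degraded and loses fluorescence; 0% = median of neutral control wells and 100% = median of NaSCN control wells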
E coli growth-1 – blocks Escherichia coli growth. OD600 absorbance (concentration not given with the values). OD600, 23 h; hits give low values. 0.21% of 330,000 active;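 active means OD600 absorbance below the run mean of sample wells minus 3.6 SD, in any replicate, cut at about 0.56 in these data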
E coli growth-2 – bacterial growth inhibition, counter-screen for AddAB inhibitors. E. coli V3065 growth, OD600 absorbance, 18 h. inhibition, % at 11.9 µM. 0.27% of 330,000 active;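 active means inhibition above the campaign's mean inhibition across all tested compounds plus 3 SD, cut at about 9.9% in these data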;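 further: uninfected addAB+ strain grown without phage in ampicillin broth; 0% = DMSO wells and 100% = ciprofloxacin 0.95 µg/ml wells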
RecBCD conf – growth loss of phage-infected V66 E. coli, RecBCD confirmation screen; shares compounds with phage Ecoli inh; E. coli V66 + T4 2- phage, growth OD; inhibition, % at 11.9 µM; 45% of 890 active; AID 651982;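 active means mean inhibition over triplicates exceeding the hit threshold derived in the original primary screen, cut at about 11% in these data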
Ecoli viability – counter-screen for RecBCD inhibitors: inhibitors of bacterial viability; E. coli viability, absorbance (OD) growth; shares compounds with phage Ecoli inh; inhibition, % at 11.9 µM; 29% of 890 active; in the data active means inhibition above about 20%;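 further: E. coli strain V66 grown with compound alone and no phage infection; 0% = bacteria with DMSO vehicle only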
AddAB counter – growth loss of phage-infected AddAB E. coli, RecBCD counter-screen. shares compounds with phage Ecoli inh. E. coli expressing H. pylori AddAB + T4 phage, OD growth; gene 2 mutant T4, recBCD-deleted host. inhibition, % at 11.9 µM. 45% of 890 active;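 active means mean inhibition above the solvent-only control wells' mean plus 3 SD, cut at about 22% in these data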;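 further: higher means less bacterial growth from phage killing when AddAB is blocked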
* = called active by the depositor; . = no result shown.

SMILES | phage Ecoli inh | p-CIP stab down | AddAB inh | Tat export inh | E coli growth-1 | E coli growth-2 | RecBCD conf | Ecoli viability | AddAB counter
Cc1nc(SCC(=O)NC2(C#N)CCCC2)n(CC(C)C)c1C | 4 | . | . | 3 | 0.7 | . | . | . | .
CCCCCCCCCC(=O)N1CCN(c2cc3c(cc2F)c(=O)c(C(=O)O)cn3CC)CC1 | 1 | -16 | 0 | 0 | 0.56 | 1 | . | . | .
O=C1CSc2ccc(C(=O)NCC(c3ccco3)N3CCCCC3)cc2N1 (stereo unspecified) | 4 | -2 | 2 | -5 | 0.72 | 2 | . | . | .
Cc1noc(NS(=O)(=O)c2ccc(N)cc2)c1C | 11* | 10 | 10 | -2 | 0.66 | 8 | 3 | 2 | 23*
CC(=O)NN1C(=O)c2ccccc2NC1c1cccc([N+](=O)[O-])c1 (stereo unspecified) | 2 | -5 | 1 | 4 | 0.66 | 0 | . | . | .
CCc1cc(CC)c(/C=N/NC(N)=O)c(CC)c1/C=N/NC(N)=O | 4 | -2 | -1 | -11 | . | -1 | . | . | .
Cc1cc(NC(=O)c2ccc(OCC3CCCO3)cc2)ccc1Br (stereo unspecified) | 2 | . | . | . | . | . | . | . | .
Cc1ccc(Cl)cc1N1CCN(C(=O)C(=O)N2CCCCC2)CC1 | 7 | 2 | 5 | 14 | 0.7 | -2 | . | . | .
Cc1ccc(-c2nc(CS(=O)CC(=O)NCc3ccccc3)c(C)o2)cc1 (stereo unspecified) | 29* | -13 | -1 | -13 | 0.81 | 1 | -1 | -2 | 1
COCCN(Cc1cc2cc3c(cc2nc1Cl)OCO3)C(=O)c1ccc(C)cc1 | 3 | -26 | -2 | 3 | 0.73 | 1 | . | . | .
O=C(O)c1c[nH]c2c([N+](=O)[O-])cccc2c1=O | 11* | . | . | -21 | 0.53 | . | 7 | 7 | 19
Clc1ccccc1Nc1ncnc2c1nnn2Cc1ccccc1 | 2 | -2 | 1 | -7 | 0.7 | -1 | . | . | .
Cc1ccc2c(c1)c1c(n2CC(O)CNC2CCCCC2)CCCC1 (stereo unspecified) | 3 | 2 | 5 | 2 | 0.72 | 4 | . | . | .
O=S(=O)(Nc1ncccn1)c1ccc(NC(=S)Nc2ccc(Cl)cc2)cc1 | 11* | 5 | 7 | 22 | . | 6 | 4 | 3 | 5
O=C(Nc1ncc([N+](=O)[O-])s1)C1CC(=O)N(c2ccc(F)cc2)C1 (stereo unspecified) | 1 | -4 | 4 | -6 | 0.56 | -3 | . | . | .
CCOc1ccc(C(Nc2cccnc2)c2cc(Cl)c3cccnc3c2O)cc1 (stereo unspecified) | 17* | -8 | 10 | 1 | 0.69 | 20* | 2 | 5 | 6
COc1ccc(-[n+]2c(C)cc(/C=C3\Sc4ccccc4N3C)cc2C)cc1 | 22* | -589 | 27* | 67* | 0.35* | 26* | 20* | 17 | 48*
CO[C@@]1(NC(=O)Cc2cccs2)C(=O)N2C(C(=O)O)=C(COC(N)=O)CS[C@@H]21 | 27* | -3 | -1 | -16 | . | -2 | 94* | 104* | 101*
Cc1sc2cc3c(c(C(=O)c4ccccc4)[n+]2c1C)-c1cccc2cccc-3c12 | 3 | -7 | 6 | . | 0.56 | 0 | . | . | .
O=C(N/N=C/c1cc(Cl)ccc1O)C(=O)Nc1ccccc1OC(F)(F)C(F)F | 16* | -15 | 12 | -12 | . | 12* | 4 | 7 | 10
COc1ccc2cc(C(=O)N/N=C/c3sc4ccccc4c3O)ccc2c1 | 23* | -12 | 10 | -5 | . | 12* | 14* | 18 | 19
Oc1c(I)cc(I)c2cccnc12 | 23* | 3 | -1 | -4 | 0.43* | 1 | 26* | 30* | 25*
CCOc1ccc(/C=C/C(=O)c2cc(Br)ccc(=O)c2O)cc1 | 16* | -3 | 13* | 1 | 0.69 | 9 | 7 | 10 | 3
CCn1c(CNC(=O)c2ccc(F)cc2)cc2ccccc21 | 1 | -6 | 1 | -2 | 0.66 | 0 | . | . | .
COc1ccc(S(=O)(=O)N2CCN(C(=O)c3cc(C)nc4ccccc34)CC2)cc1OC | 3 | . | 1 | 6 | 0.64 | 3 | . | . | .
SMILES | phage Ecoli inh | p-CIP stab down | AddAB inh | Tat export inh | E coli growth-1 | E coli growth-2 | RecBCD conf | Ecoli viability | AddAB counter
O=[N+]([O-])c1ccc(C=NNS(=O)(=O)c2ccc(Cl)cc2)o1 | . | . | . | . | 0.5 | . | . | . | .
O=C(NCc1ccc(F)cc1)C1CCCN(S(=O)(=O)c2cccc3nonc23)C1 (stereo unspecified) | 4 | -11 | 2 | -4 | 0.61 | 0 | . | . | .
Cc1ccccc1NC1=C/C(=N\S(=O)(=O)c2ccc(C(=O)O)cc2)c2ccccc2C1=O | 6 | -10 | 11 | -16 | 0.64 | 4 | . | . | .
CC(=O)NCCCc1nc2ccccc2n1Cc1ccccc1F | 22* | -1 | 3 | 1 | 0.65 | 1 | -2 | -1 | -1
CC(NC(=O)Nc1nnc(C(F)(F)F)s1)(C(F)(F)F)C(F)(F)F | 13* | 4 | 9 | 5 | 0.59 | 11* | 15* | 16 | 17
COc1ccc(Nc2nc(N)c3ccccc3n2)c(OC)c1 | 2 | 18 | . | -5 | 0.66 | . | . | . | .
Cn1cc(CC(=O)N2CCN(c3ccccc3F)CC2)c2ccccc21 | 84* | -4 | 2 | -9 | 0.69 | -1 | -2 | -2 | -7
O=C(CSc1nc2ncc(Cl)cc2[nH]1)Nc1cccc(F)c1 | 12* | -18 | 6 | 7 | 0.61 | 5 | 7 | 8 | 3
O=C(Nc1ccc(OC(F)F)cc1)Nc1cccc(C(F)(F)F)c1 | 12* | -16 | 11 | -33 | 0.53* | 13* | 11* | 12 | 10
Cc1ccc(C(C)C)c(OCc2ccc(C(=O)NN=Cc3ccc(O)cc3O)cc2)c1 | . | . | . | . | 0.68 | . | . | . | .
COc1ccc(Cn2c(O)c(/C=N/NC(=O)c3cccnc3)c3ccccc3c2=O)cc1 | 15* | -6 | . | 4 | 0.66 | . | 8 | 10 | 14
